TEAD-YAP block: TEAD-YAP interaction inhibition, primary screen, TEAD-YAP interaction inhibitor project, luminescence, HEK-TIYL cells. AID 1259422, 2018. inhibition, % at 9.12 µM. TEAD-Gal4/YAP UAS-luciferase luminescence. 1.4% of 640,000 active; in the data active = inhibition above about 32%;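 note: 0% = median of test compound wells and 100% = reference inhibitor wells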
FBW7 activator: FBW7 E3 ligase activators, primary screen, biochemical, AlphaScreen, human. 0.13% of 650,000 active. normalized activity (activation), % at 26.1 µM. AID 1259310, 2017. AlphaScreen FBW7–phospho-cyclin E peptide binding, activator screen; in the data active = normalized activity above about 1.9%;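 note: purified mutant Fbw7 with reduced substrate affinity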
MITF inh: MITF inhibitors, primary screen, biochemical, AlphaScreen, human. Microphthalmia-associated transcription factor (Homo sapiens), O75030. AlphaScreen MITF homodimerization, bead proximity signal. inhibition, % at 2.6 µM. 0.91% of 650,000 active. AID 1259374, 2018; in the data active = inhibition above about 50%;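 note: 0% = vehicle wells with protein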
Target sequence (O75030 whole entry, looked up): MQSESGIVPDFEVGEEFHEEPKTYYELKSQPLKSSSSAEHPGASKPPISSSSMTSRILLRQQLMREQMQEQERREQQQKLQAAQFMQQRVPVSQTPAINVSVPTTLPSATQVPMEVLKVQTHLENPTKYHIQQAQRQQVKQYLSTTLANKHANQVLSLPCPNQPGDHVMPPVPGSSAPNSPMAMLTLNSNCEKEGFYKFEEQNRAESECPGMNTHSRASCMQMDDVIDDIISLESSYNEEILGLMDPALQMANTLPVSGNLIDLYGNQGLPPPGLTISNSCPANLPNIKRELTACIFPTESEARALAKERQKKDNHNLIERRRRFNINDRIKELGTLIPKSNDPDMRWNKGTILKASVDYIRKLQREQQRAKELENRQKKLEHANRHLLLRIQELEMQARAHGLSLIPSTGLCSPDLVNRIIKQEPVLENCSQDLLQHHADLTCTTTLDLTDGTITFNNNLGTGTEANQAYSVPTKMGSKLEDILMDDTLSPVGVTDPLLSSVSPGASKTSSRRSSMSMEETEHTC
GPR151 activ: activators of human GPR151, primary screen, cell-based, PathHunter beta-arrestin, luminescence. G-protein coupled receptor 151 (Homo sapiens), Q8TDV0. PathHunter beta-arrestin GPR151 cells. activation, % at 11.2 µM. 1% of 650,000 active. AID 1508602, 2020; in the data active = activation above about 4.9%;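 note: 0% = median of compound wells and 100% = cells with positive control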
GPR151 confirm: GPR151 activators, triplicate retest, confirmation, cell-based, PathHunter beta-arrestin, luminescence | AID 1508609, 2020 | shares compounds with GPR151 activ | GPR151 PathHunter beta-arrestin cells, 90 min; % of EA-reagent control over plate median | activation, % at 11.2 µM | 6,700 tested, under 10 active;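 active = mean percent activation across replicates above the confirmation screen cutoff of 4.91%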
GPR119 ag: GPR119 activators in beta-arrestin cells, counter-screen for GPR151 activator project, cell-based, PathHunter beta-arrestin, luminescence, triplicate. activation, % at 11.2 µM. shares compounds with GPR151 activ. 90 min; 0 = compound-well median, 100 = enzyme-acceptor control. AID 1508611, 2020. 0.3% of 6,700 active;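 active = mean percent activation in the counterscreen above 29.09%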;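 note: counterscreen on off-target GPR119 to flag nonselective hits from the GPR151 activator screen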
An asterisk follows results filed as active; . = no result given; ! = a repeat was not active. In the library only some 3.5% were active in any assay of this set; here they are far more common.

SMILES	TEAD-YAP block	FBW7 activator	MITF inh	GPR151 activ	GPR151 confirm	GPR119 ag
CCC(C)c1ccc(NC(=S)NN2CCOCC2)cc1 (stereo unspecified)	-52.6	-0.1	20.8	23.0*	0.1	8.6
CCOc1cc(S(=O)(=O)n2nnc3ccccc32)ccc1F	8.6	-0.6	-19.8	5.1*	0.3	15.0
COc1ccc(NC(=O)COc2ccc(Cl)cc2)cc1NC(=O)c1ccco1	5.7	-0.1	-1.6	6.0*	-0.1	-2.8
O=C(NC(=O)c1ccccc1)Nc1ccc(Br)cc1	-20.5	-0.1	-10.3	6.1*	-1.1	-10.6
N[C@H](Cc1cccc(C(F)(F)F)c1)c1nc2ccc(-c3cn[nH]c3)cc2c(=O)[nH]1	18.8	-0.5	3.9	-1.6	.	.
CC(C)Nc1ncnc2c1c(-c1ccccc1)cn2-c1cccc(Cl)c1	-36.6	-0.1	-10.5	-1.7	.	.
CC(=O)OC[C@H]1O[C@@H](n2ccc(=O)[nH]c2=S)C(OC(C)=O)C1OC(C)=O (stereo partly specified)	-1.3	-0.1	-6.5	5.9*	-0.1	-9.5
CCN=C(Nc1ccc2c(c1)OCO2)SC1CC(=O)N(c2ccc(OCC)cc2)C1=O (stereo unspecified)	1.9	0.0	14.4	0.6	.	.
COc1ccccc1CNC(=O)CCC1(Cc2ccc(OC)c3ccccc23)CCC(=O)N1 (stereo unspecified)	11.4	0.1	-2.5	0.4	.	.
CS(=O)(=O)N(CC(=O)NCc1ccccc1)c1cccc(Cl)c1	6.2	0.8	15.7	6.1*	-0.6	-3.7
CCc1cccc(C)c1NC(=O)Cn1cnc2c(cnn2-c2ccc(OC)cc2)c1=O	4.0	0.0	14.2	6.9*	0.3	7.1
Cc1nc2ccc(N)cc2c(=O)n1Cc1cccc(Cl)c1	5.0	0.2	14.3	-0.6	.	.
CCc1ccccc1N(CC(N)=O)S(=O)(=O)c1ccccc1	4.4	0.4	6.0	1.6	.	.
CC(=O)Nc1ccc(C(=O)CSc2nncn2C)cc1	-1.4	-0.2	1.1	9.6*	0.5	6.3
Cc1cc(=O)[nH]c2nnc(SCC(=O)Nc3ccc(C(F)(F)F)cc3)n12	-4.0	-0.1	-7.1	0.4	.	.
CC(C)N(CCC#N)S(=O)(=O)c1cccc2nsnc12	7.4	0.0	-4.0	-1.0	.	.
O=C(COC(=O)CCN1C(=O)c2cccc([N+](=O)[O-])c2C1=O)NCC(F)(F)F	-3.8	0.7	3.0	6.0*	0.2	3.9
COc1ccc(CCNC2CC(=O)N(c3ccccc3)C2=O)cc1 (stereo unspecified)	6.4	0.0	0.3	5.8*	-0.1	4.2
O=C(NC1CC1)c1csc(Nc2cccnc2)n1	6.7	0.0	8.4	1.2	.	.
CCOc1ccccc1C(=O)Nc1ccc2c(c1)N(CCOC)CCC2	6.7	-0.1	5.2	9.4*	1.0	-2.3
Cc1ccc(N/C=C/C(=O)c2cccs2)cc1C	-24.1	1.1	6.9	9.6*	-2.3	-19.7
Cc1ccccc1N(C)C(=O)Cc1c(C(=O)O)[nH]c2ccccc12	9.5	0.0	38.0	5.5*	-0.2	-8.9
COc1cc([N+](=O)[O-])ccc1-c1ccc(C(=O)Nc2ccc(Br)cn2)o1	-2.9	-0.1	4.3	7.1*	1.0	16.8
CN(C(=O)COc1ccc(C(C)(C)C)cc1)C1(C)CCS(=O)(=O)C1 (stereo unspecified)	7.8	-0.1	-11.6	5.5*	-0.8	-1.5
O=C(Nc1c2c(nn1-c1cccc(Cl)c1)CSC2)c1ccc(S(=O)(=O)N2CCCCC2)cc1	-12.3	-0.2	-0.2	0.6	.	.
SMILES	TEAD-YAP block	FBW7 activator	MITF inh	GPR151 activ	GPR151 confirm	GPR119 ag
CCOc1ccc(C(=O)NC2CC(C)(C)NC(C)(C)C2)cc1OCC	11.3	0.0	11.7	11.6*	-1.2	-10.3
CC(C)C(=O)Nc1ccc(NC(=O)c2ccccc2)nc1	7.6	0.1	6.3	-0.3	.	.
O=C(c1cccc(C(=O)N2CCN(Cc3ccccc3)CC2)c1)N1CCN(Cc2ccccc2)CC1	15.5	0.2	-4.1	-0.5	.	.
O=C(NCc1ccco1)c1cnc(N2CCN(c3ccccn3)CC2)c2ccccc12	17.6	0.0	-6.6	-0.7	.	.
COc1ccc(NC(=O)CCC2CCCCC2)c([N+](=O)[O-])c1	-56.8	-0.4	23.5	6.5*	0.5	-8.6
CS(=O)(=O)N1N=C(c2ccc3nccnc3c2)CC1c1ccccc1 (stereo unspecified)	-13.2	-0.1	5.0	5.0*	-0.8	-13.3
CC1(C)CC(=O)C2=C(C1)OC1=C(C(=O)CC(C)(C)C1)C2C=C(Cl)Cl	-8.6	0.8	8.5	6.6*	-0.1	-10.0
O=C(N/N=C/c1cccc(Br)c1)C(=O)Nc1cccc(C(=O)O)c1	-0.3	-0.2	2.2	0.5	.	.
COc1ccccc1C/C(N)=N/OC(=O)c1ccccc1F	-49.2	0.1	-19.1	4.1	.	.
Cc1ccc(-n2cc(-c3ccc(C(=O)N4CCCC4)cn3)cn2)cc1	5.2	0.8	6.3	-0.3	.	.
Cc1cncc2c(S(=O)(=O)N3CC[C@H](NC(=O)CN)C3)cccc12	5.4	-0.1	8.3	6.1*	-0.4	-10.6
CC(CC(=O)Nc1nnc(C2CC2)s1)c1ccccc1 (stereo unspecified)	-3.9	0.0	4.8	-0.7	.	.
COC(=O)c1cccc(C(=O)N2CCC[C@@H]3CN(C(=O)C(C)C)CC[C@H]32)c1	-5.9	0.1	5.1	7.1*	0.2	11.1
O=C(NNC(=S)Nc1ccccc1Cl)C1CC1	6.0	0.1	5.4	6.0*	1.2	8.5
Cc1ccc(OCCNC(=O)C(=O)NCc2ccco2)cc1	32.7*	-0.1	2.3	6.5*	-0.2	-4.5
CC(C)C(=O)Nc1ccc(S(=O)(=O)NCC2(c3ccccc3)CCOCC2)cc1	-6.9	0.2	-0.4	5.2*	-0.3	-5.4
O=C1CC(c2ccc(Cl)cc2)CC2=C1C(c1cc3c(cc1Br)OCO3)Nc1ccccc1N2 (stereo unspecified)	2.7	0.1	3.5	9.0*	-0.5	-3.2
COC(=O)c1ccc(C2CC(=O)NC3=C2C(=O)CC(c2ccc(OC)c(OC)c2)C3)cc1 (stereo unspecified)	-13.5	-0.1	4.2	1.2	.	.
Cc1ccc2c(c1)-c1c(cnn1CC(=O)Nc1ccc(C)c(F)c1)CO2	-5.6	0.0	-10.2	-0.1	.	.
O=C1N(Cc2cccnc2)C[C@@H]2C[C@@H](c3cccn3-c3ncccn3)N3CCC[C@@]123	6.8	0.1	6.9	19.7*	0.4	-3.6
Cc1cc(OCCCN2CCCCCC2)ccc1[N+](=O)[O-]	-0.7	0.1	45.5	-0.6	.	.

Screens deposited in PubChem BioAssay by The Scripps Research Institute Molecular Screening Center.
